# Laboratory results from PubChem BioAssay (EPA / NIEHS).
# Records with an inconclusive call do not appear. Where a structure was tested more than once in an assay, its records may differ in their call. Calls of active or inactive are those of the source. How the source made its calls: active means hit-call score of the fitted dose curve at least 0.9, where 1 is the maximum; inconclusive means response in the unintended direction; inactive means score below 0.9.
# Molecular target: Mitogen-activated protein kinase 3 (Homo sapiens) (UniProt P27361)
# Assay: NVS_ENZ_hMAPK3: NovaScreen (NVS) Enzymatic Assay for human Mitogen-Activated Protein Kinase 3 (MAPK 3) (AID 2283177)
# How it was run: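 Chemicals were first tested in duplicate at 25 uM, with hits re-run as concentration series (max 50 uM). Recombinant enzyme activity, measured 1 h post-dose in a cell-free format, was read by fluorescence/mobility shift relative to DMSO.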
# Mitogen-activated protein kinase 3 (Homo sapiens), sequence (P27361 whole entry, looked up): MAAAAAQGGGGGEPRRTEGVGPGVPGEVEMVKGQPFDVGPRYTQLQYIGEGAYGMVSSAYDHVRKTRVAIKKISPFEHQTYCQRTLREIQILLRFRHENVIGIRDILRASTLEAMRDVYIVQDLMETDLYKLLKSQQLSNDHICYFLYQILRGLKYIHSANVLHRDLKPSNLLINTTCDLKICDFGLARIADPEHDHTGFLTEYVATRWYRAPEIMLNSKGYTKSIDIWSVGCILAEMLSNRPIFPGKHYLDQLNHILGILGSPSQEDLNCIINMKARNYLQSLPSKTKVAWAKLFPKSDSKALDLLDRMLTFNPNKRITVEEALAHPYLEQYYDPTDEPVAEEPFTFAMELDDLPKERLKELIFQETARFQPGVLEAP
Compound,AC50,outcome
CN(C)[C@@H]1C(=O)C(C(N)=O)=C(O)[C@@]2(O)C(=O)C3=C(O)c4c(O)cccc4[C@@](C)(O)[C@H]3[C@H](O)[C@@H]12,19.1 µM (active),inactive
S=C1NCCN1,–,inactive
CN(C)C(=O)Nc1cccc(C(F)(F)F)c1,–,inactive
Cc1ccn2nc(S(=O)(=O)Nc3c(F)cccc3F)nc2n1,–,inactive
COc1ccc(C(=CC(=O)N2CCOCC2)c2ccc(Cl)cc2)cc1OC,–,inactive
CC(C1CC1)C(O)(Cn1cncn1)c1ccc(Cl)cc1 (centres undefined),–,inactive

# Molecular target: human MAP Kinase-Activated Protein Kinase 2 (MAPKAPK2), MAPKAPK2 (gene 9261) (UniProt P49137)
# Assay: NVS_ENZ_hMAPKAPK2: NovaScreen (NVS) Enzymatic Assay for human MAP Kinase-Activated Protein Kinase 2 (MAPKAPK2) (AID 2283178)
# How it was run: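 Chemicals screened in duplicate at 25 uM, then to 50 uM top concentration in concentration-response, against recombinant human MAPKAPK2; substrate conversion read 1 hr post-dosing by fluorescence after electrophoretic mobility-shift separation, loss-of-signal relative to DMSO.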
# human MAP Kinase-Activated Protein Kinase 2 (MAPKAPK2), MAPKAPK2 (gene 9261), sequence (P49137 whole entry, looked up): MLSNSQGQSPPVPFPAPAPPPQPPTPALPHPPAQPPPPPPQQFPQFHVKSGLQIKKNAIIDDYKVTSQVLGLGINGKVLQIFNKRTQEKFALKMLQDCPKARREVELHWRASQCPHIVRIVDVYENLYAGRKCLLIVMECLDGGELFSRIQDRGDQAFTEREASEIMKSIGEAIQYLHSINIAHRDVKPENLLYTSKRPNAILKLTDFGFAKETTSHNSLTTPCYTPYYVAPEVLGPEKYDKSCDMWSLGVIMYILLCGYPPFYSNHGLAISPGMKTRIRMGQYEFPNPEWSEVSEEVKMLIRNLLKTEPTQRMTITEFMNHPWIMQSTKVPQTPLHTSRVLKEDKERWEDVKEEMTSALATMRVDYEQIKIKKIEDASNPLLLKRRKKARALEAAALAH
row,Compound,outcome
1,N#CSCSC#N,inactive
2,Nc1c(Cl)cc([N+](=O)[O-])cc1Cl,inactive
3,S=C1NCCN1,inactive

# Molecular target: human Matrix Metalloproteinase-7 (MMP7), MMP7 (gene 4316) (UniProt P09237)
# Assay: NVS_ENZ_hMMP7: NovaScreen (NVS) Enzymatic Assay for human Matrix Metalloproteinase-7 (MMP7) (AID 2283183)
# How it was run: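 Compounds first tested at 25 uM in duplicate, then at up to 50 uM in concentration series if active. Protease activity measured by fluorescence intensity 1 h after dosing, with fitting relative to DMSO.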
# human Matrix Metalloproteinase-7 (MMP7), MMP7 (gene 4316), sequence (P09237 whole entry, looked up): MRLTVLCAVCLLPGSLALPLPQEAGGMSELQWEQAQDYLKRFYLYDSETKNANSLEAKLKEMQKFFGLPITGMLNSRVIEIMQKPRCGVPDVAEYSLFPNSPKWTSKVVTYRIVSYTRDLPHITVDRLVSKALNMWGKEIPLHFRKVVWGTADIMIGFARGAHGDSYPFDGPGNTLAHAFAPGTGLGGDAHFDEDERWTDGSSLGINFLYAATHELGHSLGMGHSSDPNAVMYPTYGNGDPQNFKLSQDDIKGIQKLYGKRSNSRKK
Compound,outcome,AC50
N#CSCSC#N,inactive,–
CCOP(=S)(OCC)Oc1cc(C)nc(C(C)C)n1,inactive,–
CCOP(=O)(OCC)Oc1cc(C)nc(C(C)C)n1,–,11.8 µM (active)
CN(C)[C@@H]1C(=O)C(C(N)=O)=C(O)[C@@]2(O)C(=O)C3=C(O)c4c(O)cccc4[C@@](C)(O)[C@H]3[C@H](O)[C@@H]12,inactive,–
CCc1cnc(C2=NC(C)(C(C)C)C(=O)N2)c(C(=O)O)c1 (centres undefined),–,8.62 µM (active)
S=C1NCCN1,inactive,–
CNC(=O)Oc1cccc2c1OC(C)(C)O2,–,6.07 µM (active)

# Molecular target: human Matrix Metalloproteinase-3 (MMP3), MMP3 (gene 4314) (UniProt P08254)
# Assay: NVS_ENZ_hMMP3: NovaScreen (NVS) Enzymatic Assay for human Matrix Metalloproteinase-3 (MMP3) (AID 2283185)
# How it was run: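 Fluorescent substrate turnover by recombinant MMP3 read after 1 h, signal loss scored against DMSO. Compounds first run in duplicate at 25 uM single dose, then actives confirmed by concentration series.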
# human Matrix Metalloproteinase-3 (MMP3), MMP3 (gene 4314), sequence (P08254 whole entry, looked up): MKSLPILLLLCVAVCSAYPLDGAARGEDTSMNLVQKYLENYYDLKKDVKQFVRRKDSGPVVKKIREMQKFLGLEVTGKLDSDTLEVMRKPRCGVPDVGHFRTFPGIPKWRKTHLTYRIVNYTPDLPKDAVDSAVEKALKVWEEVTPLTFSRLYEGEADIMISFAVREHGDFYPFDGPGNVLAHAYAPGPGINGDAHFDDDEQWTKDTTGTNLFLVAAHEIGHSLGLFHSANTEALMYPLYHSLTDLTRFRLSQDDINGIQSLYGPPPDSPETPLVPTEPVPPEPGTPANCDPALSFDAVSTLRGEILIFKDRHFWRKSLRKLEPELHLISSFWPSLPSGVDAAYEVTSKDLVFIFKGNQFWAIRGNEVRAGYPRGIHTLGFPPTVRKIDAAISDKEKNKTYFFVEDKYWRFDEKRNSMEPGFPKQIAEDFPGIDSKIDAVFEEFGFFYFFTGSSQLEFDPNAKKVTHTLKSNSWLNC
row,Compound,outcome
1,Nc1c(Cl)cc([N+](=O)[O-])cc1Cl,inactive
2,CCOP(=O)(OCC)Oc1cc(C)nc(C(C)C)n1,inactive
3,CCOP(=S)(OCC)OC(Cl)C(Cl)(Cl)Cl (centres undefined),inactive
4,C#CC(C)(C)NC(=O)c1cc(Cl)cc(Cl)c1,inactive
5,S=C1NCCN1,inactive
6,CC1=NNC(=O)N(/N=C/c2cccnc2)C1,inactive
7,Cc1cc(C2CC2)nc(Nc2ccccc2)n1,inactive
